Screen size: about 360,000 compounds; about 3,100 (0.86%) were called active. What follows is part of a selection rich in actives, with near analogues and random picks from the rest. Values without a mark were called inactive.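 Rule for the calls: active = inhibition or corrected inhibition above about 18%, plus a signal ratio from 0.5 to 1.5 (limit read from the data, passing the limit was not always enough); inactive = the rest.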

Sequence of Neuropilin-1 (Homo sapiens) (O14786 whole entry, looked up): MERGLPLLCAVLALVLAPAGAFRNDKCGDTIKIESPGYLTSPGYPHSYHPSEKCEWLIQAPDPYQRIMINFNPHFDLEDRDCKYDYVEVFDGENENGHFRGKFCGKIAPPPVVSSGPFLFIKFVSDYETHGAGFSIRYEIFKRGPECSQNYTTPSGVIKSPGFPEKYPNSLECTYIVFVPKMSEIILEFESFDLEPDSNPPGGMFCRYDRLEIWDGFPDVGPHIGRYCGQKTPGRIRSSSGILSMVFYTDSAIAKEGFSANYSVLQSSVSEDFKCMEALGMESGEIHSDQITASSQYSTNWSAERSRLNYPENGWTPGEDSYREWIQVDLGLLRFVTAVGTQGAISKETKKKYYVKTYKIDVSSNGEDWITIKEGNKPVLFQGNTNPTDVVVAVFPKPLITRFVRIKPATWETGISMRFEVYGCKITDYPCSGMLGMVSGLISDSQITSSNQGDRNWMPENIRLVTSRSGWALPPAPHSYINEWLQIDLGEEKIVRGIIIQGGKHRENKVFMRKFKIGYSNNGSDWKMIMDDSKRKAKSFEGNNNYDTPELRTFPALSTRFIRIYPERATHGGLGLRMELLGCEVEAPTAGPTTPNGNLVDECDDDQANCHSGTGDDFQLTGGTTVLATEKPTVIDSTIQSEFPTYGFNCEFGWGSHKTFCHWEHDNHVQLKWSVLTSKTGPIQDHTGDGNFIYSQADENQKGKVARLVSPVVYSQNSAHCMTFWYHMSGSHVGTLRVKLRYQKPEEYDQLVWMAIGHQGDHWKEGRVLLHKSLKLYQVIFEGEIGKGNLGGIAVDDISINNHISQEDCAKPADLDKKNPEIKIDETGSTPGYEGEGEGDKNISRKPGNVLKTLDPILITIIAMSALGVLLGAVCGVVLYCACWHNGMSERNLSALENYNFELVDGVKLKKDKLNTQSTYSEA

This assay has as its target Neuropilin-1 (Homo sapiens) (UniProt O14786). Briefly: modulators of CendR peptide binding to NRP-1, primary screen, biochemical, fluorescence polarization, uHTS (AID 602438). The settings on record: FAM-RPARPAR peptide binding to NRP-1, fluorescence polarization; at 25 µM; active compounds read high. A general note: Polarisation of emitted light reports the rotation of a fluorescent probe.
Regarding `COc1ccc(C(C(=O)NCc2ccccc2)n2c(=O)c(-c3ccccc3)nc3ccccc32)cc1` (stereo not given), the inhibition is -0.4%. To `Cc1ccc(S(=O)(=O)NC(=O)c2cccc(C)c2)cc1` belongs -0.5%; to `COc1cc2c(cc1OC)C(Nc1ccc(S(N)(=O)=O)cc1)=NC(C)(C)C2`, 26.3% (active); to `CCNC(=S)N(CCc1c(C)[nH]c2ccc(C)cc12)Cc1ccco1`, -23.4%.

`O=c1[nH]c2ccccc2n1C1CCN(CCOc2ccccc2)CC1`: the inhibition is -8%. Turning to `COc1cc(OC)cc(C(=O)N[C@H](C(=O)NNC(=O)c2ccc(Br)cc2)C(C)C)c1`, the inhibition was 22.8% (active). With `COc1ccc(C2=Nn3c(nnc3-c3ccccc3OC)SC2)cc1OC1CCCC1`, the inhibition was 2.4%. As for `CCN(CC(=O)N1CCCC1)S(=O)(=O)c1ccc(F)cc1`, the figure is 9.2%; as for `COc1ccc(Cn2c(=O)sc3ccccc32)cc1OC`, -6.5%. As for `Cc1cc(OC(C)C(=O)NC2CC(C)(C)NC(C)(C)C2)c2c(C)cc(=O)oc2c1` (stereo not given), the figure is 1.2%; as for `Cc1ccc(-c2noc(-c3ccccc3C(=O)NCC3CCCO3)n2)cc1` (stereo not given), 28% (active).

Take `CCc1oc(-c2ccc(OC)cc2)c(C(=O)OCCCCCO)c1C(C)OCCO` (stereo not given): the inhibition was 23% (active). For the molecule `CC12COC3(C(=O)Nc4ccc(Cl)cn4)CC1CCC32C` (stereo not given), the inhibition is -0.2%. To `COc1cc(NC(=O)COC(=O)c2ccc([N+](=O)[O-])s2)cc(OC)c1OC` belongs -5.2%; to `Cc1cc(C)cc(N(CCC#N)C(=O)CN2C(=O)NC3(CCCC3)C2=O)c1`, -5.9%; to `COC(=O)CCCC1=CC2=CC(=O)C(C)(OC(=O)c3cccs3)C(=O)C2=CN1CC1CC1` (stereo not given), 36.2% (active).

For the molecule `Cn1c(N)c(C(=O)COC(=O)/C=C/c2cccc(C(F)(F)F)c2)c(=O)n(C)c1=O`, the inhibition was 4.9%. For `CC1(C(=O)NCc2ccc3c(c2)OCO3)CCN1C(=O)Cc1cccs1` (stereo not given), the inhibition is 3%.

With `CCCCN1CCNC1=S`, the inhibition was -6.7%. In the case of `CC(C)(C)NC(=O)C(=O)NCc1ccncc1`, the inhibition was -1.7%. For the molecule `Cc1ccc(C)c(OCCC(=O)OCC(=O)NC(=O)NCc2ccccc2)c1`, the inhibition was -19%. As to `Cc1ccc(O)c(NC(=O)c2cc(-c3ccco3)on2)c1`, the inhibition was -12.1%. As for `CC1=C(C(N)=O)C(c2sccc2C)n2nnnc2N1` (stereo not given), the figure is -5.6%. To `CCOC(=O)N1CCN(C(=O)Cn2cnc3ccccc3c2=O)CC1` belongs 3.1%. To `COc1ccccc1NC(=O)COC(=O)CNC(=O)C1CCCCC1` belongs 9.6%; to `CC(=O)c1c(N)n(C)c(=O)n(C)c1=O`, 5.8%; to `CCCNC(=O)c1cc2c(c(-c3cccc(-c4ccc(C#N)cc4)c3)n1)[C@@H](CCO)N(C(=O)CC)C2`, 8.8%. Consider `CCOC(=O)CSc1nncc2ccc(OC)c(OC)c12`, for which the inhibition is -16.1%.

As to `O=[N+]([O-])c1cc2ccccc2nc1-c1ccccc1`, the inhibition is 20.7% (active). To `COc1ccccc1N(CC(=O)N1CCCCC1)S(=O)(=O)c1ccccc1` belongs -3.8%; to `CCc1cc(=O)oc2c(C)c(OCC(=O)NCCN3CCOCC3)ccc12`, 10.3%. In the case of `CC(C)COC(=O)C1C2C=CC3(CN(C(C)c4ccc(Br)cc4)C(=O)C13)O2` (stereo not given), the inhibition is 27.4% (active).

In the case of `CN1c2ccc(C=O)c3c(C=O)ccc(c23)N(C)C1(C)C`, the inhibition is 56.9% (active). Take `COc1ccc(CNC(=O)C2CCN(C(=O)c3ccco3)CC2)cc1`: the inhibition is -1%. For the molecule `CCCN(CC1CC1)C(=O)COC(=O)c1ccc(C)cc1O`, the inhibition is -9.9%. With `Cc1cc(NS(=O)(=O)c2ccc(NC(=O)C(C)Oc3cccc(C)c3C)cc2)nc(C)n1` (stereo not given), the inhibition is -7.8%. As for `N#Cc1cccc(CN2CCC(=O)N(CCO)CC2)c1`, the figure is 21.1% (active). As for `CCOc1cc(CNCCN(C)C)c(Cl)cc1OCC(=O)NCCc1ccccc1`, the figure is -1.5%; as for `O=c1cc(Cl)c2ccccc2n1-c1ccccc1`, 0%; as for `Cc1ccc(OCc2nnc(NC(=O)OCC(C)C)s2)cc1`, 19.5% (active). For `CCN(CC(=O)Nc1c(F)cccc1F)C(=O)c1ccc(-c2ccc(C(C)=O)cc2)o1`, the inhibition is 45.1% (active). To `O=C(Cn1cc(C(F)(F)F)ccc1=O)Nc1ccc2c(c1)OCCO2` belongs -9.1%; to `COc1ccccc1N(CCOc1ccccc1)S(=O)(=O)c1ccccc1`, 26.1% (active); to `N#Cc1cccc(CN2CCC(=O)N([C@H](CO)c3ccccc3)CC2)c1`, 9.5%. Take `COc1ccccc1CNC(=O)C1Cc2ccccc2C(=O)O1` (stereo not given): the inhibition is -8.4%.

Regarding `Cc1cc(C)cc(N(CC(=O)N2CC=C(c3ccccc3)CC2)S(=O)(=O)c2c(C)noc2C)c1`, the inhibition is -1.1%. `CCOC(=O)C1=CC[C@@H](c2ccncc2)N(S(=O)(=O)c2ccc(C)cc2)C1`: the inhibition was 13.9%. Regarding `Cn1cccc1C1(C(F)(F)F)NCCNC1=O` (stereo not given), the inhibition is -1.4%. To `O=C1CC2(CCCCC2)Oc2ccc(OCC(=O)N3CCOCC3)cc21` belongs 0.6%; to `CCOC(=O)c1[nH]c2ccc(C)cc2c1N=C(C)N(C)C`, 28.1% (active); to `Cc1c(C(C)CCCO)oc(=O)c2c1Oc1c(C)c(C(C)C[C@@H](C)O)oc(=O)c1C2` (stereo not given in full), 13.8%. To `CCOc1ccc(CCNC(=O)C2=C(C)C(=O)OC23CCC(C)CC3)cc1OCC` (stereo not given) belongs -1.3%; to `CC1COc2ccccc2N1S(=O)(=O)c1ccccc1` (stereo not given), 8.8%; to `Cc1ccc2c(c1)C1C[N+](C)(CC(=O)c3ccccc3)CCC1N2C(=O)c1ccccc1Cl` (stereo not given), 5.2%. To `CC(C)Oc1ccc(CC(=O)NNC(=S)Nc2ccc(Br)cc2)cc1` belongs 1.7%; to `O=C1NC[C@@H](c2ccccc2)OC(=O)[C@H](Cc2ccc(F)cc2)CC/C=C/C[C@H]1CC(=O)N(CCO)Cc1ccccc1`, 23.4% (active); to `COC(=O)C1CCN(CC(N)=O)CC1`, -10.1%. In the case of `O=C(O)c1ccccc1OCc1ccccc1Cl`, the inhibition was 5.3%. Turning to `CN1CCCc2cc(C#N)c(=O)[nH]c21`, the inhibition is 4.8%. Take `COc1ccccc1C(=O)COC(=O)CSCC(=O)Nc1cc(C)on1`: the inhibition was -0.2%. Take `CCOC(=O)c1ccn(S(=O)(=O)c2ccc(C)cc2)c1-c1ccccc1`: the inhibition was -9.6%.

With `NS(=O)(=O)c1ccc(CCNC(=O)c2nc(CS(=O)(=O)c3ccc(Cl)cc3)no2)cc1`, the inhibition is -1.3%. Regarding `O=C(CCN1CCCO1)N1CCCC(N2CCN(c3cccc(C(F)(F)F)c3)CC2)C1` (stereo not given), the inhibition was 10.2%. To `CC(=O)N1c2ccc(S(=O)(=O)N3CCC(C(=O)NCc4ccc(F)cc4)CC3)cc2CC1C` (stereo not given) belongs -3.5%.

For `CC(C)NC(=O)c1ccccc1S(=O)c1ccccc1C#N` (stereo not given), the inhibition is -10.3%. For the molecule `Cc1ccc(C=O)c([B-](F)(F)F)c1`, the inhibition was -8.7%. Regarding `COc1ccc([N+](=O)[O-])cc1N(CC(O)Cn1nnc2ccccc21)S(=O)(=O)c1ccc(C)cc1` (stereo not given), the inhibition was 7%. Consider `CCOC(=O)CSc1nc(N2CCOCC2)c2c(c1C#N)CC(C(C)C)OC2` (stereo not given), for which the inhibition was -2%. As for `COc1ccc(NS(=O)(=O)c2ccc(C)c(C(=O)NCC(c3cccs3)N3CCOCC3)c2)cc1` (stereo not given), the figure is 6.2%; as for `CN(C)/C(=N\OC(=O)c1ccccc1)c1nonc1N`, 2%. `Cc1cc(C(=O)NNC(=O)CCC2CCCCC2)c(C)o1`: the inhibition was 3.2%. As for `CCC(=O)c1ccc(OC(=O)/C=C/c2cc(OC)c(OC)c(OC)c2)cc1`, the figure is 2.2%. Turning to `Cc1ccccc1CCN(CC(=O)NC1CCCCC1)C(=O)c1csnn1`, the inhibition was -9.2%.

On to `Cc1ccc(S(=O)(=O)N(CC(=O)NCCSC2CCCCC2)c2ccccc2F)cc1`, for which the inhibition was -1.5%. In the case of `COc1cccc(N(C(=O)c2ccn[nH]2)C2(C(=O)Nc3c(C)cccc3C)CCCCC2)c1`, the inhibition was 20.6% (active). As for `CC(Oc1cccc(Cl)c1)C(=O)NC1CC(C)(C)NC(C)(C)C1` (stereo not given), the figure is 24.2% (active).

As to `CCCc1cc(=O)oc2c(C)c(OC(C)C(=O)NCC(O)c3ccccc3)ccc12` (stereo not given), the inhibition was 22.4% (active). For the molecule `COC(CNC(=O)c1ccc2c(c1)ncn2-c1cc(C)cc(C)c1)OC`, the inhibition was -2.4%. As for `Cc1ccc2c(c1)N(CCCC(=O)NCc1cccnc1)C(=O)CO2`, the inhibition is 12.9%. On to `N#Cc1cccc(CSc2ncnc(N)n2)c1`, for which the inhibition was 12.4%. For the molecule `Cc1cccc(N2CCN(C(c3ccc(N(C)C)cc3)c3nnnn3C(C)(C)C)CC2)c1C` (stereo not given), the inhibition was -6.2%. For `COc1ccccc1CCNS(=O)(=O)c1cc2c3c(c1)C(C)C(=O)N3CCC2` (stereo not given), the inhibition was -11.3%.

For `Cc1scc(C(=O)NNC(=S)NCc2ccccc2)c1C`, the inhibition was 6.1%. Regarding `CCOC(=O)c1c(NC(=O)COC(=O)c2ccc(S(=O)(=O)C(F)F)cc2)sc(C(=O)N(C)C)c1C`, the inhibition was -19.4%. For the molecule `COc1ccc(C2CC(c3cccs3)=NN2C(=O)CSc2nncs2)cc1OC` (stereo not given), the inhibition was 28.8% (active).

As for `O=C(CN1CCN(Cc2ccc(F)cc2Cl)C1=O)NCc1cccs1`, the inhibition is -1.9%. For the molecule `CN(C(=O)C1CCN(c2ncnc3c2nc2n3CCCCC2)CC1)C1CCCCC1`, the inhibition was 18.4% (active).

On to `O=C(Nc1ccc(Cl)cc1)Nc1ccc(Oc2cccnc2)nc1`, for which the inhibition was 3.4%. As for `CC(=O)C1=CCC(c2ccccc2)N(S(=O)(=O)c2ccc(C)cc2)C1` (stereo not given), the figure is -3.9%. As for `Cc1cccc(C)c1NC(=O)C(c1ccc(C(F)(F)F)cc1)n1c(=O)c(-c2ccco2)nc2ccccc21` (stereo not given), the figure is -67%.

As usually defined, the inhibition is the change of the read-out against control, counted positive when it falls.

The record behind these values is PubChem BioAssay AID602438 (Sanford-Burnham Center for Chemical Genomics, 2012).
